In PubChem BioAssay one finds z-score and composite z-score data, which are given here for nine molecules.

The source made the active and inactive calls. Unless noted, no rule for the calls is given here.

Test [1] in a line: HepG2 liver cancer cell viability effects, profiling panel, resazurin fluorescence, 24 h, PK04 Diversity Set (AID 1172). Particulars: higher = more signal. For orientation: The colour change of resazurin is a common sign of viable cells or microbes.
The nature of test [2]: basal S. cerevisiae growth modulation, no modifier, primary screen, OD600, strain BY4716, 24 h, basal condition (AID 1173). To be noted: OD600, 24 h, higher = more signal, called active from +8 up or from −8 down.
The nature of test [3]: MM1S myeloma cell viability, profiling panel, resazurin fluorescence, basal, 24 h, PK04 Diversity Set (AID 1174).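 Also: MM1S multiple myeloma cell line.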 Particulars: higher = more signal, called active from +8 up or from −8 down.
Test [4] concerns the target Dihydroorotate dehydrogenase (quinone), mitochondrial (Plasmodium falciparum (isolate 3D7)) (UniProt Q08210). As to the kind of experiment: PfDHODH enzyme inhibitors, primary screen, biochemical, C-terminal His tag, absorbance 600 nm (AID 1175).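 Also: recombinant parasite enzyme with a five histidine tag at its C terminus.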 Particulars: DCIP absorbance 600 nm, higher = more signal, called active from +8 up or from −8 down.
The nature of test [5]: P. aeruginosa biofilm formation inhibitors, primary screen, strain PAO1, LB-PBS medium, absorbance 600 nm (AID 1176). Particulars: P. aeruginosa PAO1 growth/biofilm, A600, 12 h; higher = more signal.
Test [6] can be described thus: S. cerevisiae RM11-1a growth modifiers, primary screen, strain RM11-1a, OD600, basal, 24 h (AID 1177).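 Also: cultures grown under basal conditions with no added stressor.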 To be noted: OD600, 24 h, higher = more signal, called active from +8 up or from −8 down.
A short description of test [7]: E. coli acrAB mutant growth effects, primary screen, E. coli filamentation inducers, strain DRC39, OD650, 24 h (AID 1178).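 Also: growth measured as culture turbidity by optical density at 650 nm.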 To be noted: higher = more signal, called active from +8 up or from −8 down.
Test [8] is described as follows: E. coli acrAB mutant growth effects, primary screen, E. coli filamentation inducers, strain DRC39, OD650, 48 h (AID 1179).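 Also: screen aims at cell division blockers that make cells filament.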 To be noted: E. coli DRC39 delta-acrAB growth, higher = more signal, called active from +8 up or from −8 down.
The nature of test [9]: RPMI8226 myeloma cell viability, profiling panel, resazurin fluorescence, basal, 24 h, PK04 Diversity Set (AID 1180).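 Also: RPMI8826 multiple myeloma cell line at 5000 cells per well.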 Particulars: higher = more signal.
Test [10] has as its target E3 ubiquitin-protein ligase XIAP (Homo sapiens) (UniProt P98170). Kind of test: XIAP binders, primary screen, biophysical, small-molecule microarray, fluorescence 635 nm (AID 1181).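 Also: score merges 667 nm emission and signal to noise over triplicate slides.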 Particulars: small-molecule microarray binding, higher = more signal.
Test [11] has as its system XIP peptide (Xip251-270) binding. As to the kind of experiment: small-molecule binders of XIP peptide, primary screen, biochemical, small-molecule microarray, fluorescence 635/667 nm, 0.1 µg/mL protein (AID 1182). To be noted: fluorescent protein binding, 635 nm, higher = more signal, called active from +8 up or from −8 down.
Another test has as its system XIP peptide (Xip251-270). As to the kind of experiment: small-molecule binders of XIP peptide, primary screen, biochemical, small-molecule microarray, fluorescence 635/667 nm, 0.5 µg/mL protein (AID 1183). To be noted: small-molecule microarray binding, fluorescence 635 nm; higher = more signal.
Test [12] in a line: Plasmodium falciparum growth inhibition, primary screen, strain 3D7, DAPI fluorescence, 100 nL (AID 1184).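 Also: parasites grown inside human red blood cells in medium with human serum.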 To be noted: P. falciparum 3D7 growth, 3 d, higher = more signal.
For test [13], the target named is Homeobox protein Hox-A13 (Mus musculus) (UniProt Q62424). As to the kind of experiment: inhibitors of HoxA13-DNA binding, primary screen, biochemical, fluorescence polarization, labeled oligonucleotide (AID 1185). Particulars: 15 min, higher = more signal, called active from +8 up or from −8 down. Background: Polarisation of emitted light reports the rotation of a fluorescent probe.
Homeobox protein Hox-A13 (Mus musculus), sequence (Q62424 whole entry, looked up): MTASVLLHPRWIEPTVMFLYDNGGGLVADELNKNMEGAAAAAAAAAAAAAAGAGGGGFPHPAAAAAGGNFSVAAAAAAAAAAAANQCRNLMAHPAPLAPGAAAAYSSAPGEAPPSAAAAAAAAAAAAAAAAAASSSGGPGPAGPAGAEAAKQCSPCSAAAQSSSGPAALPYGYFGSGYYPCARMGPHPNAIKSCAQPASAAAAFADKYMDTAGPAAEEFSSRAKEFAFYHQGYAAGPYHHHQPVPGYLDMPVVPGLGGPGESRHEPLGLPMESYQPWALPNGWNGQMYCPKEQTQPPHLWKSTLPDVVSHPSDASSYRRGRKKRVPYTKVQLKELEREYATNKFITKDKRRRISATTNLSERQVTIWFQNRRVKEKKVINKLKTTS

Test [14] in a line: inhibitors of hydroxyurea-induced Chk1 phosphorylation, primary screen, imaging, HeLa, phospho-Chk1 antibody, percent positive cells (AID 1186). To be noted: hydroxyurea-induced phospho-Chk1 immunofluorescence imaging, higher = more signal.
Test [15] is described as follows: inhibitors of hydroxyurea-induced Chk1 phosphorylation, primary screen, imaging, HeLa, phospho-Chk1 nuclear intensity (AID 1187). Particulars: hydroxyurea-induced phospho-Chk1 immunofluorescence imaging, higher = more signal.

Dihydroorotate dehydrogenase (quinone), mitochondrial (Plasmodium falciparum (isolate 3D7)), sequence (Q08210 whole entry, looked up): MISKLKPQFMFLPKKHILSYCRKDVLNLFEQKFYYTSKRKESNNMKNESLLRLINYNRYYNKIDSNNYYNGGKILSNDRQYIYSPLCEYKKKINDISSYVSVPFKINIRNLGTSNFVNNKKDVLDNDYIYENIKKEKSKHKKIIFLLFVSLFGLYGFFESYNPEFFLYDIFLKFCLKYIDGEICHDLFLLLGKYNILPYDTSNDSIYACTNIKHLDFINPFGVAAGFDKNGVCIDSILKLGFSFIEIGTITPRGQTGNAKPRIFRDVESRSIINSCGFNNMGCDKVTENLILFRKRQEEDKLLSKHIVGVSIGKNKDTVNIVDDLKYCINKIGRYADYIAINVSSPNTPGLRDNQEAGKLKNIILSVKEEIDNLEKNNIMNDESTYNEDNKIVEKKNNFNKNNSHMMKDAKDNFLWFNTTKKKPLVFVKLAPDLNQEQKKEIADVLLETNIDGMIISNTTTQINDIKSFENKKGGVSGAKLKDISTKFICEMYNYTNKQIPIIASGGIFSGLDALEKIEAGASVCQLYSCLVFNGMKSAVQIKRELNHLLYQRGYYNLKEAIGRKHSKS
E3 ubiquitin-protein ligase XIAP (Homo sapiens), sequence (P98170 whole entry, looked up): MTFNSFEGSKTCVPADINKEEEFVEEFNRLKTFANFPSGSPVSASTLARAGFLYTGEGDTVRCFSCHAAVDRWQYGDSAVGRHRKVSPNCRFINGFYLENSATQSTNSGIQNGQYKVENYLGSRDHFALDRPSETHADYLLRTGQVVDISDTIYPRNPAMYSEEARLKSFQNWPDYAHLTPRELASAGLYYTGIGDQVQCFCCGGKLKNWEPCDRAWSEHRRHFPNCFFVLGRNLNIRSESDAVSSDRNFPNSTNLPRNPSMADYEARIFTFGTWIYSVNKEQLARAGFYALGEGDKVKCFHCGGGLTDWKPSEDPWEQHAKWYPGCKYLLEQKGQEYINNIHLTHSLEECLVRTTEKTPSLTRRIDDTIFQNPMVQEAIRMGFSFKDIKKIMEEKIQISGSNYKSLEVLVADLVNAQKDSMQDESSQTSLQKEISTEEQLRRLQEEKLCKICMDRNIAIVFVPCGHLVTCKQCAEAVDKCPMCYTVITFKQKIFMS

With `[N-]=[N+]=NCc1ccccc1[C@H]1OC(c2ccc(OCCCO)cc2)=N[C@@]1(Cc1ccccc1)C(=O)N1CCOCC1`, the z-score was 1.35 in test [1]; -2.25 (inactive) in [2]; -0.0295 (inactive) in test [3]; 0.841 (inactive) in test [5]; 0.176 (inactive) in [6]; -0.0844 (inactive) in test [7]. Moreover, the z-score in test [8] is -1 (inactive); in [9] it was 0.349; in test [12], -2.62; in test [13], -3.37 (inactive); in test [14], -0.11 (inactive); in [15], -0.185 (inactive). The composite z-score in test [4] is 0.222 (inactive); in test [10], 0.0578; in test [11] it was 0.0472 (inactive); in the test on XIP peptide (Xip251-270), 0.667.

As for `CCOC(=O)C[C@H]1[C@H](OC(=O)c2ccc(C(=O)c3ccccc3)cc2)[C@@H](NC(=O)c2ccc3ccccc3c2)c2cc(OCCCO)ccc2N1C(=O)c1ccc2ccccc2n1`, the z-score in test [1] is 0.213; in [2] it was -0.628 (inactive); in test [3], 0.64 (inactive); in test [5], -0.595 (inactive); in test [6], 0.351 (inactive); in [7], 0.571 (inactive). The z-score is 0.534 (inactive) in test [8]; 0.395 in test [9]; -2.68 in test [12]; -1.96 (inactive) in [13]; -0.318 (inactive) in test [14]; 0.25 (inactive) in test [15]. For the same molecule, the composite z-score in test [4] is 0.824 (inactive); in test [10], -0.0726; in [11], 0.27 (inactive); in the test with XIP peptide (Xip251-270), 0.197.

Consider `C=CC[C@@]12N=C(c3ccc(OCCCO)cc3)O[C@@H]1c1ccccc1N(Cc1ccccc1)C2=O`, for which the z-score in [1] is 0.157; in test [2] it was -0.848 (inactive); in test [3], -2.58 (inactive); in test [5], 0.469 (inactive); in test [6], 0.632 (inactive); in test [7], 1.48 (inactive). Further, the z-score is 0.666 (inactive) in [8]; -2.37 in test [9]; -2.42 in test [12]; -2.23 (inactive) in [13]; 0.0198 (inactive) in [14]; 0.552 (inactive) in test [15]. Moreover, the composite z-score in [4] is -0.162 (inactive); in test [10], 0.322; in test [11] it was 0.799 (inactive); with XIP peptide (Xip251-270) it was 0.797.

`CCCCCCc1nc(-c2ccc(OC)nc2)cc2c1[Si](C(C)C)(C(C)C)OC2`: the z-score is 0.0579 in [1]; 0.721 (inactive) in test [2]; 0.426 (inactive) in [3]; -0.0391 (inactive) in [5]; -0.483 (inactive) in test [6]; 0.37 (inactive) in test [7]. Besides, the z-score is 0.212 (inactive) in [8]; 0.343 in [9]; -1.99 in test [12]; -3.55 (inactive) in [13]; -0.0362 (inactive) in test [14]; 0.237 (inactive) in test [15]. In addition, the composite z-score in test [4] is -3.12 (inactive); in test [10], -0.0525; in [11], -0.0275 (inactive); with XIP peptide (Xip251-270), -0.019.

As for `COc1cc2c(cc1O)C(c1ccc(CN3CCCC3)cc1)N(Cc1ccc([N+](=O)[O-])o1)CC2` (centres undefined), the z-score in test [1] was -0.274; in [2], -0.547 (inactive); in [3] it was -0.727 (inactive); in test [5] it was 0.0898 (inactive); in test [6], 0.0464 (inactive); in [7], -0.79 (inactive). The z-score was -0.259 (inactive) in [8]; -0.437 in test [9]; -0.672 in test [12]; -7.64 (inactive) in test [13]; 0.191 (inactive) in test [14]; 0.134 (inactive) in [15]. Also, the composite z-score in test [4] is -0.412 (inactive); in test [10], 0.0537; in test [11], 0.119 (inactive); in the test on XIP peptide (Xip251-270), -0.0067.

As to `CCCCC(O)C1C=CC2C(=O)NC(=O)C2N1Nc1ccccn1` (centres undefined), the z-score in test [1] is -1.32; in test [2] it was 0.932 (inactive); in test [3], -1.09 (inactive); in [5] it was 0.695 (inactive); in test [6], 0.369 (inactive); in test [7], -0.576 (inactive). The z-score in test [8] is -0.529 (inactive); in [9], -1.07; in test [12] it was 0.993; in test [13], -1.21 (inactive); in test [14] it was 0.846 (inactive); in test [15], 0.318 (inactive). Moreover, the composite z-score is 0.487 (inactive) in test [4], 0.117 in test [10], -0.634 (inactive) in [11] and 0.146 with XIP peptide (Xip251-270).

Turning to `[N-]=[N+]=NCc1ccccc1C[C@@]1(C(=O)O)N=C(c2ccc(OCCCO)cc2)O[C@@H]1c1ccccc1CN=[N+]=[N-]`, the z-score was 1.86 in test [1]; -4 (inactive) in test [2]; 0.781 (inactive) in test [3]; -0.608 (inactive) in [5]; -0.916 (inactive) in test [6]; 0.274 (inactive) in test [7]. The z-score in test [8] is 0.697 (inactive); in test [9], 1.03; in test [12], 0.107; in test [13], -5.11 (inactive); in test [14], -0.199 (inactive); in test [15] it was -0.026 (inactive). The composite z-score is -1.62 (inactive) in [4], 0.209 in test [10], 0.673 (inactive) in test [11] and 0.512 with XIP peptide (Xip251-270).

In the case of `Cc1ccc(S[C@]2(C(=O)NCC(F)(F)F)CC(=O)N(C3CCCCC3)[C@@H]2c2ccc(CO)cc2)cc1`, the z-score is -0.473 in [1]; -0.0396 (inactive) in test [2]; 0.273 (inactive) in test [3]; 0.0309 (inactive) in test [5]; 0.309 (inactive) in [6]; 0.457 (inactive) in test [7]. For the same molecule, the z-score is 1.01 (inactive) in test [8]; 0.149 in [9]; -0.703 in test [12]; -3.04 (inactive) in [13]; -0.418 (inactive) in test [14]; -0.25 (inactive) in [15]. The composite z-score in test [4] is -1.41 (inactive); in test [10], -0.155; in [11] it was 0.23 (inactive); in the test on XIP peptide (Xip251-270) it was 0.201.

On to `C=CCNC(=O)[C@H]1[C@@H]2C(=O)O[C@@H](c3ccccc3)[C@@H](c3ccccc3)N2[C@@H](c2ccccc2OCCO)[C@]12C(=O)N(C(=O)OCCOC)c1ccccc12`, for which the z-score is -0.293 in test [1]; 1.52 (inactive) in test [2]; -1.04 (inactive) in [3]; 2.98 (inactive) in [5]; 2 (inactive) in test [6]; 0.225 (inactive) in [7]. Besides, the z-score in [8] was -0.369 (inactive); in test [9], -2.9; in [12], -1.68; in test [13], -4.77 (inactive); in test [14], 0.0539 (inactive); in test [15] it was 0.109 (inactive). Further, the composite z-score in test [4] was 0.692 (inactive); in [10] it was 0.0797; in test [11], 0.346 (inactive); with XIP peptide (Xip251-270), 0.814.
